# Measurements from PubChem BioAssay (Tox21).
# “And” between values parts separate entries of the source, which are not always exact repeats. Identical values can stand only once. Records with an inconclusive call do not appear. A call without a number means that no potency is given here. Some compounds were tested as several samples or in several runs, with calls that do not always agree. The source made the active and inactive calls. Unless noted, the call rests on the fitted dose curve; in most records, active means well fitted curve in the direction sought with a large enough effect in the repeat runs; inconclusive means weak or mixed curves; inactive means no such curve, though single readings can be large; an effect the other way counts as inactive or inconclusive.
# Tests used:
# [1] = qHTS assay for identifying genotoxic compounds that show differential cytotoxicity against isogenic chicken DT40 cell lines with known DNA damage response pathways - wild type cell line (AID 743012); conditions: DT40 wild type chicken cells viability, CellTiter-Glo, 40 h; series mostly up to 68.4 µM; further: nearly all actives have a fitted effect of over 60% in size; further: potency means the concentration at half of the fitted maximal effect
# How it was run: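 Cytotoxicity in repair-proficient parental chicken DT40 cells serves as the comparator for Rad54/Ku70- and Rev3-deficient lines. Cells were exposed to compounds for 40 h at 37 C/5% CO2, and ATP-based luminescence (CellTiter-Glo) measured viability.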
# [2] = qHTS assay for identifying genotoxic compounds that show differential cytotoxicity against isogenic chicken DT40 cell lines with known DNA damage response pathways - Rad54/Ku70 mutant cell line (AID 743015); conditions: DT40 Rad54/Ku70 mutant viability, CellTiter-Glo, 40 h; series mostly up to 66.8 µM; further: nearly all actives have a fitted effect of over 60% in size; further: potency means the concentration at half of the fitted maximal effect
# [3] = qHTS assay to identify small molecule antagonists of the androgen receptor (AR) signaling pathway using the MDA cell line - cell viability counter screen (AID 743041; further: nearly all actives have a fitted effect of over 45% in size; further: potency means the concentration at half of the fitted maximal effect); conditions: MDA-kb2 viability, CellTiter-Fluor, 16 h, cells co-treated with R1881 androgen agonist; series mostly up to 70.3 µM
# How it was run: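 Viability read by CellTiter-Fluor fluorescence in the same wells as the antagonist screen, added after 15.5 h of a 16 h, 37C exposure. Human breast carcinoma MDA-kb2 AR-luc cells, compounds co-dosed with agonist R1881.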
# [4] = qHTS assay to identify small molecule antagonists of the androgen receptor (AR) signaling pathway - cell viability counter screen (AID 743033; further: nearly all actives have a fitted effect of over 45% in size); conditions: AR-bla HEK293 viability, CellTiter-Glo luminescence, 16 h; series mostly up to 58.5 µM
# [5] = target: Androgen receptor (Homo sapiens) (UniProt P10275); experiment: qHTS assay to identify small molecule antagonists of the androgen receptor (AR) signaling pathway (AID 743035; active means well fitted inhibition curve with a large enough effect in the signal ratio in the repeat runs, not every such curve was filed as active; the % refers to the signal ratio; further: potency means the concentration at half of the fitted maximal effect); conditions: HEK293 AR-UAS-bla, R1881-stimulated, beta-lactamase FRET, 16 h; series mostly up to 58.5 µM
# How it was run: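 Steps: seed AR-UAS-bla GripTite HEK293 cells, incubate 4 h at 37C; pin in test compound, then add agonist R1881; incubate 16 h at 37C; add LiveBLAzer B/G FRET substrate, 2 h at room temperature; read fluorescence.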
# [6] = target: Androgen receptor (Homo sapiens) (UniProt P10275); experiment: qHTS assay to identify small molecule agonists of the androgen receptor (AR) signaling pathway (AID 743036; active means well fitted activation curve with a large enough effect in the signal ratio in the repeat runs, with a control signal flat, not every such curve was filed as active; the % refers to the signal ratio); conditions: HEK293 AR-UAS-bla GripTite, beta-lactamase FRET ratio, 16 h; series mostly up to 62.4 µM
# How it was run: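 Cell-based FRET reporter assay: HEK293 line with a UAS-beta-lactamase construct, compounds added in DMSO, 16 h exposure at 37C, then 2 h substrate step at room temperature and fluorescence intensity read.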
# [7] = target: Androgen receptor (Homo sapiens) (UniProt P10275); experiment: qHTS assay to identify small molecule agonists of the androgen receptor (AR) signaling pathway using the MDA cell line (AID 743040; further: nearly all actives have a fitted effect of over 20% in size); conditions: MDA-kb2 AR-luc cells, MMTV luciferase, 16 h; series mostly up to 70.3 µM
# How it was run: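 Luciferase agonist assay: 16 h compound exposure at 37C without CO2 in MDA-kb2 AR-luc cells, whose MMTV promoter responds to both AR and GR. Luminescence measured after 30 min room-temperature incubation with ONE-Glo.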
# [8] = target: Androgen receptor (Homo sapiens) (UniProt P10275); experiment: qHTS assay to identify small molecule antagonists of the androgen receptor (AR) signaling pathway using the MDA cell line (AID 743042; further: nearly all actives have a fitted effect of over 55% in size; further: potency means the concentration at half of the fitted maximal effect); conditions: MDA-kb2 AR-luc, MMTV luciferase, R1881 antagonist, 16 h; series mostly up to 70.3 µM
# How it was run: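 Antagonist mode: compounds plus R1881 agonist added to MDA-kb2 AR-luc cells, incubated 16 h at 37C. Luciferase reporter luminescence quantified, with multiplexed CellTiter-Fluor readout for cell viability.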
# [9] = qHTS assay for identifying genotoxic compounds that show differential cytotoxicity against isogenic chicken DT40 cell lines with known DNA damage response pathways - Rev3 mutant cell line (AID 743014); conditions: chicken DT40 Rev3-/- viability, CellTiter-Glo, 40 h; series mostly up to 68.4 µM; further: nearly all actives have a fitted effect of over 55% in size; further: potency means the concentration at half of the fitted maximal effect
# Chain of Androgen receptor (Homo sapiens) (P10275 whole entry, looked up): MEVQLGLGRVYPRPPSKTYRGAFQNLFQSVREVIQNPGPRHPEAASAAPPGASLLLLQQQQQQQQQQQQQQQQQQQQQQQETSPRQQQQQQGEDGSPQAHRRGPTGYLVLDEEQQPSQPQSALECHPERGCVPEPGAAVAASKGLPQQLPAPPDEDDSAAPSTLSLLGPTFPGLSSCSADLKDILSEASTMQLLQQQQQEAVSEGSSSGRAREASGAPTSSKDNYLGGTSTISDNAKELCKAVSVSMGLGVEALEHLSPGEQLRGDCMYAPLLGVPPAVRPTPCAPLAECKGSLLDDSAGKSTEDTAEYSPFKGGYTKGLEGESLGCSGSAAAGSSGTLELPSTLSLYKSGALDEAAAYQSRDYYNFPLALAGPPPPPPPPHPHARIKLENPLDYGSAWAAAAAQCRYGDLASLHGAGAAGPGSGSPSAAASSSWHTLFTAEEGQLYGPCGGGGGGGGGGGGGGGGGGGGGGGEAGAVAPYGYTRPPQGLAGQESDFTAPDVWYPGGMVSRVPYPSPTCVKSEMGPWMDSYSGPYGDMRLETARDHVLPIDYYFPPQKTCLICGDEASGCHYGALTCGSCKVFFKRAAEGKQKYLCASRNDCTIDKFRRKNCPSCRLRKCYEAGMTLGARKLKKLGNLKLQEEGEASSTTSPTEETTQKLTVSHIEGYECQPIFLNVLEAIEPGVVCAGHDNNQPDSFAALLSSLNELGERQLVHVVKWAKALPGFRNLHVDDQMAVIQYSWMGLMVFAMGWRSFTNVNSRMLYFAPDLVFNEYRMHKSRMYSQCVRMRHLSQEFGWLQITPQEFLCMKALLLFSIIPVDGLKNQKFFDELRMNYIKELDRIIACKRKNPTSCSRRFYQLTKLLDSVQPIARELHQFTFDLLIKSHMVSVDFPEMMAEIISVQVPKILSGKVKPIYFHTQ
compound,measurement,setting,value
N[C@@H](Cc1cc(I)c(O)c(I)c1)C(=O)O,Potency,[1],inactive
same,Potency,[2],inactive
same,Potency,[3],inactive
COC(=O)CC(C(C)=O)C(=O)OC (stereo unspecified),Potency,[1],inactive
same,Potency,[2],inactive
same,Potency,[4],inactive
same,Potency,[5],inactive
same,outcome,[6],inactive
same,Potency,[7],inactive
same,Potency,[3],inactive
same,Potency,[8],inactive
O=C1OC[C@H](Cc2cccc(O)c2)[C@H]1Cc1cccc(O)c1,Potency,[1],inactive
same,Potency,[9],inactive
same,Potency,[2],inactive
same,Potency,[4],inactive
same,Potency,[3],inactive
CCCCCCCCCCCC(=O)OCC(O)CO (stereo unspecified),Potency,[1],inactive and 61.1 µM (active)
same,Potency,[9],inactive
same,Potency,[2],inactive and 61.1 µM (active)
same,Potency,[4],inactive
same,Potency,[3],inactive
CCCCCCCC/C=C\CCCCCCCC(=O)OCCO,Potency,[9],81 µM (active)
same,Potency,[2],72.2 µM (active)
same,Potency,[3],inactive
CCNc1nc(N)nc(Cl)n1,Potency,[1],inactive
same,Potency,[9],inactive
same,Potency,[2],inactive
same,Potency,[3],inactive
O=C(c1ccccc1)c1ccc(O)cc1,Potency,[4],inactive
same,Potency,[7],inactive
same,Potency,[3],inactive
same,Potency,[8],inactive
CC(O)Cn1cnc2c1c(=O)n(C)c(=O)n2C (stereo unspecified),Potency,[1],inactive
same,Potency,[9],inactive
same,Potency,[2],inactive
same,Potency,[3],inactive
CCN(Cc1cccc(S(=O)(=O)O)c1)c1ccc(C(=C2C=CC(=[N+](CC)Cc3cccc(S(=O)(=O)O)c3)C=C2)c2ccccc2S(=O)(=O)[O-])cc1,Potency,[1],15.4 µM (active)
same,Potency,[9],17.3 µM (active)
same,Potency,[2],15.4 µM (active)
same,Potency,[3],38.7 µM (active)
Cc1ccc2c(c1[N+](=O)[O-])C(=O)c1ccccc1C2=O,Potency,[3],inactive
COc1ccc(C(=O)NCc2ccc(OCCN(C)C)cc2)cc1OC,Potency,[1],inactive
same,Potency,[2],inactive
same,Potency,[3],inactive
CC(C)CC(O)CC(C)C,Potency,[1],inactive
same,Potency,[2],inactive
same,Potency,[4],inactive
CN1C(CSCC(F)(F)F)Nc2cc(Cl)c(S(N)(=O)=O)cc2S1(=O)=O (stereo unspecified),Potency,[1],11.9 µM (active)
same,Potency,[9],26.6 µM (active)
same,Potency,[4],inactive
same,Potency,[5],inactive
same,outcome,[6],inactive
same,Potency,[7],inactive
same,Potency,[3],inactive
same,Potency,[8],inactive
O=C(Nc1ccc(C(=O)O)c(O)c1)c1ccccc1,Potency,[1],inactive
same,Potency,[4],inactive
same,Potency,[3],inactive
C[C@@H]1[C@H](O)[C@@H](C)/C=C/C=C\C=C\C=C\C=C\C=C\C=C\[C@H](O[C@@H]2O[C@H](C)[C@@H](O)[C@H](N)[C@@H]2O)C[C@@H]2O[C@](O)(C[C@@H](O)C[C@@H](O)[C@H](O)CC[C@@H](O)C[C@@H](O)CC(=O)O[C@H]1C)C[C@H](O)[C@H]2C(=O)O (stereo in doubt),Potency,[1],inactive
same,Potency,[9],inactive
same,Potency,[4],inactive
same,Potency,[3],inactive
COC(C)(C)OC,Potency,[1],inactive
same,Potency,[4],inactive
same,Potency,[3],inactive
CC(C)COC(=O)c1ccc(O)cc1,Potency,[1],inactive
same,Potency,[4],inactive
same,Potency,[3],inactive
COC(=O)C1=C(C)NC(C)=C(C(=O)OC(C)(C)CN(C)CCC(c2ccccc2)c2ccccc2)C1c1cccc([N+](=O)[O-])c1 (stereo unspecified),Potency,[1],5.96 µM (active)
same,Potency,[2],9.44 µM (active)
same,Potency,[4],inactive
same,Potency,[5],23.9 µM (active)
same,Potency,[7],inactive
same,Potency,[3],inactive
same,Potency,[8],29.8 µM (active)
Cc1ccc(Nc2c(F)cccc2Cl)c(CC(=O)O)c1,Potency,[1],inactive
same,Potency,[9],inactive
same,Potency,[2],inactive
same,Potency,[4],inactive
same,Potency,[3],inactive
COc1ccc(C2C(=O)c3ccccc3C2=O)cc1,Potency,[1],inactive
same,Potency,[2],inactive
same,Potency,[4],inactive
same,Potency,[3],inactive
CCCCCCC(CO)CCCC (stereo unspecified),Potency,[1],inactive
same,Potency,[2],inactive
same,Potency,[4],inactive
same,Potency,[3],inactive
Cc1cc([N+](=O)[O-])ccc1N,Potency,[1],inactive
same,Potency,[9],inactive
same,Potency,[2],inactive
same,Potency,[3],inactive
CC1CCc2nccnc21 (stereo unspecified),Potency,[1],inactive
same,Potency,[2],54.5 µM (active)
same,Potency,[3],inactive
O=P(O)(O)Oc1ccccc1,Potency,[1],inactive
same,Potency,[9],inactive
same,Potency,[4],inactive
same,Potency,[3],inactive
CC(C)(C)C(O)/C=C/c1ccc2c(c1)OCO2 (stereo unspecified),Potency,[3],inactive
CCCCCCCCCCCSCC(=O)O,Potency,[1],inactive
same,Potency,[9],inactive
same,Potency,[2],inactive
same,Potency,[4],inactive
same,Potency,[3],inactive
O=C(O)CCCc1c[nH]c2ccccc12,Potency,[1],inactive
same,Potency,[9],inactive
same,Potency,[4],inactive
same,Potency,[3],inactive
CC(C)C(O)C(C)(C)CO (stereo unspecified),Potency,[1],inactive
same,Potency,[2],inactive
same,Potency,[4],inactive
same,Potency,[3],inactive
CC(=O)NCCO,Potency,[1],inactive
same,Potency,[4],inactive
same,Potency,[3],inactive
